For test [1], the system named is Plasmodium falciparum Sir2 (PF13_0152, Sir2A). Kind of test: pfSir2 binders on small-molecule microarrays, primary screen, biochemical, small-molecule microarray, 635 nm fluorescence (AID 1098).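 Further: score merges spot fluorescence intensity with its signal-to-noise ratio.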 The following applies: small-molecule microarray binding, fluorescence 635 nm; higher = more signal.
The nature of test [2]: small-molecule microarray binders of probe aDKK1, primary screen, biochemical, biotinylated probe, 635/667 nm fluorescence (AID 1099).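 Further: score merges 667nm spot fluorescence with signal to noise across triplicate slides.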 The following applies: higher = more signal.
Test [3] can be described thus: small-molecule microarray binders of probe aCHRDL2, primary screen, biochemical, biotinylated probe, 635/667 nm fluorescence (AID 1100). The following applies: higher = more signal.
Test [4] in a line: splicing luciferase reporter signal modulators, primary screen, spliceosome inhibition project, cell-based, HEK293, splice +/- reporter (AID 1101).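 Further: HEK293 cells carrying a splicing-competent luciferase reporter gene; test concentration not given here.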 The following applies: luminescence, 24 h, higher = more signal, called active from +8 up or from −8 down. In general terms: Reporter assays use an easily measured gene product as a stand-in for the process of interest.
Test [5] addresses Fibroblast growth factor 10 (Homo sapiens) (UniProt O15520). In words: FGF10 binders on small-molecule microarrays, primary screen, biochemical, small-molecule microarray, 635 nm fluorescence (AID 1102). The note with it: FGF10 binding, fluorescence 635 nm, higher = more signal.
In test [6] the test system is glycogen synthase kinase-3 (GSK3A per assay name; protocol says GSK3B). In words: GSK3 binders on small-molecule microarrays, primary screen, biochemical, small-molecule microarray, 635 nm fluorescence, GSK3A (AID 1103). Further: the record names both GSK3A and GSK3B. The note with it: small-molecule microarray binding, fluorescence 635 nm; higher = more signal.
Test [7] has as its target Epidermal growth factor receptor (Homo sapiens) (UniProt P00533). Kind of test: EGFR binders on small-molecule microarrays, primary screen, biochemical, small-molecule microarray, 635 nm fluorescence (AID 1104).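 Further: score merges 667 nm emission intensity with spot signal to noise over triplicate slides.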 The note with it: EGFR binding, higher = more signal.
The target in test [8] is Follistatin-related protein 3 (Homo sapiens) (UniProt O95633). In words: FSTL3 binders on small-molecule microarrays, primary screen, biochemical, small-molecule microarray, 635 nm fluorescence (AID 1105).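 Further: score merges emission near 667 nm and signal to noise per printed spot across three slides.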 The note with it: FSTL3 binding, higher = more signal.
Test [9] deals with Dickkopf-related protein 1 (Homo sapiens) (UniProt O94907). Kind of test: DKK1 binders on small-molecule microarrays, primary screen, biochemical, small-molecule microarray, 635 nm fluorescence scan (AID 1106).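 Further: score merges emission near 667 nm with signal to noise over three replicate slides.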 The note with it: DKK1 binding, higher = more signal.
The subject of test [10] is Inhibin beta A chain (activin A). Kind of test: INHBA (activin A) binders on microarrays, primary screen, biochemical, small-molecule microarray, 635 nm fluorescence scan (AID 1107).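 Further: mouse activin A protein probed at 4.33 µg/mL on printed slides; score merges bound-protein fluorescence near 667 nm with spot signal-to-noise.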 The following applies: small-molecule microarray binding, higher = more signal.
Test [11] relates to Human papillomavirus type 1a protein E7 (residues 44-93). In words: HPV1a E7 fragment binders on microarrays, primary screen, biochemical, small-molecule microarray, residues 44-93, 635 nm fluorescence (AID 1108).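 Further: E7 fragment applied at 1 µg/mL in TBST for 1 h at 4 C; score combines spot fluorescence with its signal to noise ratio.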 The note with it: small-molecule microarray binding, fluorescence 635 nm; higher = more signal.
A short description of test [12]: modulators of HCV replicon luciferase signal, primary screen, HCV replication inhibitor project, Huh7 cells, luciferase reporter (AID 1109).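 Further: huh7 hepatoma cells harbouring a luciferase neomycin HCV replicon reporter; luciferase luminescence as measure of HCV replicon replication; test concentration not given here.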 The following applies: 48 h, higher = more signal.
The target of test [13] is Left-right determination factor 2 (Homo sapiens) (UniProt O00292). In words: LEFTY2 binders on small-molecule microarrays, primary screen, biochemical, small-molecule microarray, 635 nm fluorescence scan (AID 1110). The note with it: LEFTY2 binding, higher = more signal.
Test [14] has as its target Calmodulin-1 (Homo sapiens) (UniProt P0DP23). Kind of test: CALM1 binders on microarrays, EGTA buffer, profiling panel, biochemical, small-molecule microarray, Cy5-labelled CALM1 (AID 1111).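 Further: labelled calmodulin applied in Tris saline Tween buffer holding calcium plus EGTA and DTT.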 The following applies: Cy5-CALM1 binding fluorescence, higher = more signal.
The target is the same in test [15]. Kind of test: calcium-bound CALM1 binders on microarrays, profiling panel, artefact control for SMM control-protein annotation, biochemical, small-molecule microarray, Cy5-labelled CALM1, plus calcium (AID 1112).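 Further: score merges spot fluorescence with signal to noise from triplicate slides.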 The note with it: Cy5-CALM1 binding fluorescence, higher = more signal.
Test [16] can be described thus: small-molecule microarray binders of probe aWnt5a, primary screen, biochemical, biotinylated probe, 635/667 nm fluorescence (AID 1113).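 Further: score merges 667 nm fluorescence intensity with signal-to-noise per printed feature.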 The note with it: higher = more signal.
A short description of test [17]: small-molecule microarray binders of probe aShh, primary screen, biochemical, biotinylated probe, 635/667 nm fluorescence (AID 1114).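 Further: probe is biotin-labelled aShh protein from a stem cell growth factor screen; measures binding of labelled protein to compounds printed on the slide; score merges feature fluorescence at 667 nm with signal-to-noise.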 The following applies: higher = more signal.
Test [18] is described as follows: small-molecule microarray binders of probe aNog, primary screen, biochemical, biotinylated probe, 635/667 nm fluorescence (AID 1115).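 Further: probe is biotinylated aNog protein used at 0.15 µg/mL for 1 h at 4 C; z-score combines 667 nm fluorescence of each spot with its signal to noise.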 The following applies: higher = more signal.
In test [19] the target is Torsin-1A-interacting protein 1 (Homo sapiens) (UniProt Q5JTV8). Kind of test: LAP1 binders from COS7 cell lysate, primary screen, small-molecule microarray, 635/667 nm fluorescence (AID 1116). The following applies: COS7-hLAP1 lysate binding, 635 nm fluorescence, higher = more signal.
Test [20] concerns the target Alpha-bungarotoxin (Bungarus multicinctus) (UniProt P60615). In words: alpha-bungarotoxin binders on microarray, profiling panel, artefact control for SMM control protein annotation, biochemical, small-molecule microarray, Alexa647 label, 635/667 nm fluorescence (AID 1117). The note with it: alpha-BTX-A647 binding fluorescence, higher = more signal.

Activity calls are given as the source filed them.

Chain of Dickkopf-related protein 1 (Homo sapiens) (O94907 whole entry, looked up): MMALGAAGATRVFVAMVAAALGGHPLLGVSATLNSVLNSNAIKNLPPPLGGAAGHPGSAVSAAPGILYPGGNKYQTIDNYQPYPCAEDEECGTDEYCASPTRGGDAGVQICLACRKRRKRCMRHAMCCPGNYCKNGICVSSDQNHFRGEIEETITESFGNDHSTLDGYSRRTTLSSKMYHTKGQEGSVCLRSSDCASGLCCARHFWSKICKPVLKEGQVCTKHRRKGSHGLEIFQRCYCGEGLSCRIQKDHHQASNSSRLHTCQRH
Chain of Alpha-bungarotoxin (Bungarus multicinctus) (P60615 whole entry, looked up): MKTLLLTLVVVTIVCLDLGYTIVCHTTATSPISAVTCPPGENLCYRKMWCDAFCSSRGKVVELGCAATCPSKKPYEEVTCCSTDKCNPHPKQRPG
Chain of Follistatin-related protein 3 (Homo sapiens) (O95633 whole entry, looked up): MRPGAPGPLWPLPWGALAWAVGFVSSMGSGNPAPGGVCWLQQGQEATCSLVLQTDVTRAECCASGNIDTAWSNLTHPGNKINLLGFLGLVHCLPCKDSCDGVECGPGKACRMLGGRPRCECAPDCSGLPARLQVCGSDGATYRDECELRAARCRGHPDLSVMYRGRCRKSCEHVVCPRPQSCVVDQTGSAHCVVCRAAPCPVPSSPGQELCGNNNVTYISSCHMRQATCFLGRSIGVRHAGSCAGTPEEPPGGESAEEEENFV
Chain of Fibroblast growth factor 10 (Homo sapiens) (O15520 whole entry, looked up): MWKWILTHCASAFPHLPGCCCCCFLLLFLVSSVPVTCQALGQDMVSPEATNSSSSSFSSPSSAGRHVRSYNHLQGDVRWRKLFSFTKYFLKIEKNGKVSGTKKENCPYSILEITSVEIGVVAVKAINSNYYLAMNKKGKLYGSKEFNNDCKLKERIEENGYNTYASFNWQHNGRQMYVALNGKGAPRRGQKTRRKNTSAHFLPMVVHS
Chain of Epidermal growth factor receptor (Homo sapiens) (P00533 whole entry, looked up): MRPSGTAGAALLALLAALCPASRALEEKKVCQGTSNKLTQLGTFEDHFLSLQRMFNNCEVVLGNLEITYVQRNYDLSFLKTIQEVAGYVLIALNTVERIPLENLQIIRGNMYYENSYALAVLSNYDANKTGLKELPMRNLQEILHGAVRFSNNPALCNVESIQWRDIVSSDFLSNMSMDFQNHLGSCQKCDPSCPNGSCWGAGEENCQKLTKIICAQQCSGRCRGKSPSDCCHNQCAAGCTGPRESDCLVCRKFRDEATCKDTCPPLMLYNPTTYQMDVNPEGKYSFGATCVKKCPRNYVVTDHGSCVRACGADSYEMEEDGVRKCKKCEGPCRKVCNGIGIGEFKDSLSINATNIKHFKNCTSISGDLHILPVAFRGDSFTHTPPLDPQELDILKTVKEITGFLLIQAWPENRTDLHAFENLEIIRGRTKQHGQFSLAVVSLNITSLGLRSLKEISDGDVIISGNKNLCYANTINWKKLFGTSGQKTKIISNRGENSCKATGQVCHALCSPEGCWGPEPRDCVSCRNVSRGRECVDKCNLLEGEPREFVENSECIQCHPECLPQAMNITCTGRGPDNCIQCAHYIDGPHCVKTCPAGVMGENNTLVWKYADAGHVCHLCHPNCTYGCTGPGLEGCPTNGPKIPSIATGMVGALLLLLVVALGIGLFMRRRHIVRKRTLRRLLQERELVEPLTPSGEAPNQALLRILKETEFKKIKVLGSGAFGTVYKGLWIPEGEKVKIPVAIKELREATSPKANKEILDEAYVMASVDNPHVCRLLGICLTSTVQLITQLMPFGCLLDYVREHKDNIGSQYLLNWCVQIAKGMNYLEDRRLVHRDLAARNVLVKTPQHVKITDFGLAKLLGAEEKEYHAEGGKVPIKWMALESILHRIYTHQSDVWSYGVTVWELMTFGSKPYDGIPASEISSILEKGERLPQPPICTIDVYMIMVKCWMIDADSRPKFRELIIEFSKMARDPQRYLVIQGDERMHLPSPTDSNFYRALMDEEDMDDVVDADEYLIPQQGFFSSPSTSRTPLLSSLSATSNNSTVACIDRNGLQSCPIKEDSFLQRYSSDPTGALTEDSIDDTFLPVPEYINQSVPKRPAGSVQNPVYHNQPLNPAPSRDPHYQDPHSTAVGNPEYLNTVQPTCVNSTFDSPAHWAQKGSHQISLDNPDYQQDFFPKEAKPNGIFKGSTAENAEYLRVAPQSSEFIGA
Chain of Torsin-1A-interacting protein 1 (Homo sapiens) (Q5JTV8 whole entry, looked up): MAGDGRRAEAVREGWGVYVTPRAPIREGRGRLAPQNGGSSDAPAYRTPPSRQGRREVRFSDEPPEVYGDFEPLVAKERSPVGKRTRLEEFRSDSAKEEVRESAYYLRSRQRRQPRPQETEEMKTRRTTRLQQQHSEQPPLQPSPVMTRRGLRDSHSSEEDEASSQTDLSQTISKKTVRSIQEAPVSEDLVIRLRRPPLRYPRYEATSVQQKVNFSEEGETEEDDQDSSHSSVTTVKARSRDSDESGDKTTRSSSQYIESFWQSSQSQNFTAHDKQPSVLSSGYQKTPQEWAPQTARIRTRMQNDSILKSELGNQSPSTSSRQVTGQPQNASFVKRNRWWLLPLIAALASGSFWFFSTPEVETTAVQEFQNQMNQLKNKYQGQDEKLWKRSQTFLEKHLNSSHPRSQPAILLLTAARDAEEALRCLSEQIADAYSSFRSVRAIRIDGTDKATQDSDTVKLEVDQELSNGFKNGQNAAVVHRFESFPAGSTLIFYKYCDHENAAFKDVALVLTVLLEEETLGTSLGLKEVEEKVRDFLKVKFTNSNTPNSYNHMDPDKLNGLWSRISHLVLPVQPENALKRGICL
Chain of Left-right determination factor 2 (Homo sapiens) (O00292 whole entry, looked up): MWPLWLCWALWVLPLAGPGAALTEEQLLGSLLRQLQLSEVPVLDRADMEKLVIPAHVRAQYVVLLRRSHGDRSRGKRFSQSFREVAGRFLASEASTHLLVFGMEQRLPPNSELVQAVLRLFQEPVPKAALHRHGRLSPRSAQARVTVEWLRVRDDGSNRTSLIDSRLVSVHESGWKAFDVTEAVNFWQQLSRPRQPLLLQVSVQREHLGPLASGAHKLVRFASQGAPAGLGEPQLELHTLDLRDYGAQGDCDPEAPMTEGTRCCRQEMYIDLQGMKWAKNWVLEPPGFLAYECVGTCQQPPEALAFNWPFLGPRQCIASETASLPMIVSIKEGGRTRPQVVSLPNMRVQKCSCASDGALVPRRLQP

Consider `Cc1ccc(S[C@]2(C(=O)NCc3ccccc3)CC(=O)N(Cc3ccccc3C(F)(F)F)[C@@H]2c2ccc(CO)cc2)cc1`, for which the composite z-score in [1] is 0.537; in test [2], 0.0191; in test [3], 0.984; in [5], -0.915; in [6], -1.13; in test [7], -1.22. The composite z-score in [8] was -1.28; in test [9], -1.72; in [10], 0.242; in test [11] it was -0.0905; in test [13], -1.86; in test [14], -0.488. In addition, the composite z-score was 0.272 in test [15]; -0.0778 in test [16]; -0.221 in test [17]; 0.381 in [18]; 0.328 in test [19]; -0.191 in test [20]. For the same compound, the z-score was -0.284 (inactive) in test [4] and -1.46 in test [12].

For `COC(=O)[C@]1(CCC(=O)OC(C)(C)C)N=C(c2ccc(OCCCO)cc2)O[C@@H]1c1ccccc1N=[N+]=[N-]`, the composite z-score was 0.911 in [1]; 0.254 in test [2]; 0.855 in test [3]; 0.49 in test [5]; -0.107 in test [6]; -0.287 in test [7]. Besides, the composite z-score in [8] was 0.168; in test [9] it was -0.281; in [10], 0.809; in [11], 0.892; in test [13] it was -0.557; in [14] it was -0.175. For the same compound, the composite z-score is -0.875 in test [15]; 0.0403 in test [16]; -0.119 in [17]; 0.504 in [18]; 0.468 in test [19]; 0.302 in [20]. Moreover, the z-score in [4] is -0.229 (inactive); in [12], -2.05.

Consider `O=C(NCc1ccccc1)[C@@H]1c2ccccc2C(=O)N(Cc2cc(C(F)(F)F)cc(C(F)(F)F)c2)[C@H]1c1ccc(CO)cc1`, for which the composite z-score stood at 0.569 in test [1]; 0.0477 in test [2]; 0.184 in [3]; 1.13 in test [5]; 1.25 in test [6]; 0.171 in test [7]. Besides, the composite z-score was found to be 1.04 in test [8]; 0.517 in [9]; 0.277 in test [10]; 1.38 in [11]; 0.446 in test [13]; 0.288 in test [14]. For the same compound, the composite z-score in test [15] was -0.823; in test [16] it was 0.0257; in test [17], -0.0011; in test [18] it was -0.213; in test [19] it was 0.517; in test [20], 0.556. The z-score is 0.000819 (inactive) in test [4] and 0.0626 in [12].

For `C=C(COC)C(=O)CC[C@@H](OC(=O)c1ccccc1-c1ccccc1C(=O)O)c1ccc(OCCO)cc1`, the composite z-score in [1] was 0.398; in test [2], -0.321; in test [3], 0.0721; in test [5], 0.983; in [6], -0.278; in test [7], -0.487. Moreover, the composite z-score is 0.684 in test [8]; 0.0668 in test [9]; 1.08 in [10]; -0.0675 in [11]; 0.079 in test [13]; -0.601 in [14]. Moreover, the composite z-score in test [15] was -0.942; in [16], -0.145; in test [17] it was -0.304; in test [18], 0.338; in test [19], 1.21; in [20], -0.0978. In addition, the z-score was 0.833 (inactive) in [4] and -1.88 in test [12].

As to `COc1ccc(C(O)C2C=CC3C(=O)N(c4ccccc4)C(=O)C3N2Nc2ccc(C#N)cc2)cc1OCc1ccccc1` (stereo not given), the composite z-score in test [1] was 1.09; in test [2], 1.31; in [3], 1.42; in [5], 0.372; in test [6], 0.564; in test [7] it was 0.0706. For the same compound, the composite z-score in [8] was 0.727; in test [9], -0.463; in test [10], 0.898; in [11], 1.04; in [13], -0.165; in test [14] it was 2.32. For the same compound, the composite z-score in [15] was 1.29; in test [16], 0.0497; in [17] it was 0.171; in [18] it was 0.1; in [19], 2.54; in test [20], 1.16. Moreover, the z-score is 0.471 (inactive) in test [4] and -0.738 in test [12].

Values taken from PubChem BioAssay.
